Hit rate of the full screen: of about 310,000 compounds, about 2,200 (0.71%) showed an effect of 50% or more. Effects have a minus sign here. Only a selection was taken, and strong results are over-represented in it overall.

Sequence of human ether-à-go-go-related gene (hERG) potassium channel (Q12809 whole entry, looked up): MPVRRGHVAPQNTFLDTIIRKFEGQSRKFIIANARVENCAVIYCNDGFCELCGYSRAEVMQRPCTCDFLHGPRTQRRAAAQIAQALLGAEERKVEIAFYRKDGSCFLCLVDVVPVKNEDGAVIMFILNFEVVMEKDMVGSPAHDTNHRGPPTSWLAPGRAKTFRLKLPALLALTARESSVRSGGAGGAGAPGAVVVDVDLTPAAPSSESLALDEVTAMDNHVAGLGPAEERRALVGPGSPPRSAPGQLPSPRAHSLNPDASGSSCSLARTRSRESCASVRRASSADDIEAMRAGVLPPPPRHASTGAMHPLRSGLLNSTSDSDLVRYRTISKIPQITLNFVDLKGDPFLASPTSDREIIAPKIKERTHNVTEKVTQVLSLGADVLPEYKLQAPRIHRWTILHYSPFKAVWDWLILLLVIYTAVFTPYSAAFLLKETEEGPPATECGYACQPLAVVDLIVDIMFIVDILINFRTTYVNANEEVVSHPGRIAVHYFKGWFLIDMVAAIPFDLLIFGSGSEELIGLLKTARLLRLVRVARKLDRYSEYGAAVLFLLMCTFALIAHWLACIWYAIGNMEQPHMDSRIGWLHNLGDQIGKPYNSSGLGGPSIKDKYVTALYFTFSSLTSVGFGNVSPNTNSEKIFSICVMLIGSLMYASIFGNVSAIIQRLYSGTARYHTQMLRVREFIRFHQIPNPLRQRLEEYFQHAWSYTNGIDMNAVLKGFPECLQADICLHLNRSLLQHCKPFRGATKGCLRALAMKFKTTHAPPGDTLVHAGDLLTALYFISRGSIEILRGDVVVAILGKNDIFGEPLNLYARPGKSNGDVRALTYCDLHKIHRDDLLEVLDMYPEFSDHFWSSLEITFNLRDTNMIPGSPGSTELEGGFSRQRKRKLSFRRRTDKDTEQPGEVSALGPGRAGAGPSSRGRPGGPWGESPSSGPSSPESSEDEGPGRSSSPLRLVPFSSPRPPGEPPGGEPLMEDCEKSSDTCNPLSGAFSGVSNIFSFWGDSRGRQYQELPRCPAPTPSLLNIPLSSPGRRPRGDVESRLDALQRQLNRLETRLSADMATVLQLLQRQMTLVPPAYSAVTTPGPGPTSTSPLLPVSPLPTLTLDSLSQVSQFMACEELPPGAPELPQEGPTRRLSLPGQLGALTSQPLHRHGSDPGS

The assay addresses human ether-à-go-go-related gene (hERG) potassium channel (human, UniProt Q12809). In words: primary screen, population patch clamp on CHO cells stably expressing hERG; higher = less effect of the substance.
As to `COc1ccc(/C=C2\SC(=S)N(CC(=O)NC3CCS(=O)(=O)C3)C2=O)cc1` (stereo not shown), the “hERG current change (%, negative = inhibition) at 1uM” value came to 17.2%. In the case of `O=C(NCc1ccco1)c1cccc(NS(=O)(=O)c2ccccc2F)c1` it was 6.58%; in that of `O=C1CC(N2CCN(C/C=C/c3ccccc3)CC2)C(=O)N1Cc1ccc(N2CCCC2=O)cc1` (stereo not shown), -13%; in that of `COC(=O)[C@@H]1[C@H]2C[C@H]3c4[nH]c5ccccc5c4CCN3C[C@@H]2CC[C@@H]1O`, -21.3%. On to `Cc1nc2sccn2c(=O)c1S(=O)(=O)NCCc1ccccc1`, for which the “hERG current change (%, negative = inhibition) at 1uM” value is -10.2%. With `CCn1c(SCC(=O)Nc2nonc2C)nnc1-c1ccoc1C`, the “hERG current change (%, negative = inhibition) at 1uM” value amounted to 7.63%.

Consider `Nc1ccc(O)cc1`, for which the “hERG current change (%, negative = inhibition) at 1uM” value is listed as 10.2%. Turning to `Cc1ccc2c(c1)N(C(=O)CCC(=O)NCc1cccnc1)CCO2`, the “hERG current change (%, negative = inhibition) at 1uM” value is listed as -4.63%. In the case of `COc1ccc(C(=O)Nc2ccnn2C2CCN(Cc3ccc4nonc4c3)CC2)cc1` it was -0.334%; in that of `COc1ccc(Nc2nc(N)nc(CN3CCC(Cc4ccccc4)CC3)n2)cc1`, -81%; in that of `O=C(/C=C/c1ccccc1Cl)N1CCN(c2ncccn2)CC1`, 7.12%. For the molecule `CNCCOc1nc(N2CCOCC2)nc(C)c1[N+](=O)[O-]`, the “hERG current change (%, negative = inhibition) at 1uM” value is given as 10.1%. In the case of `COCCn1nnnc1C(c1ccccn1)N1CCN(c2cc(C)ccc2C)CC1.Cl` (stereo not shown), the “hERG current change (%, negative = inhibition) at 1uM” value is reported as 9.25%. For the molecule `O=C(NCCCN1CCOCC1)C1(c2ccccc2)CCOCC1`, the “hERG current change (%, negative = inhibition) at 1uM” value came to 19.2%. In the case of `CCCn1c(=N)c(C(=O)NCc2ccc3c(c2)OCO3)cc2c(=O)n3cccc(C)c3nc21` it was -67.3%; in that of `Cc1ccc(C(=O)N/C(=C/c2ccco2)C(=O)N2CCOCC2)cc1`, 8.19%; in that of `Cc1nn(Cc2noc(C(=O)NCc3ccc4c(c3)OCO4)n2)c(C)c1Br`, 1.08%. `Cc1ccc(NC(=O)C2CC(=O)N(CCc3ccccc3)C2)c(C)c1` (stereo not shown): the “hERG current change (%, negative = inhibition) at 1uM” value amounted to 2.1%. On to `O=C(Nc1ccc(Cl)cc1)Nc1nnc(Cc2ccc([N+](=O)[O-])cc2)s1`, for which the “hERG current change (%, negative = inhibition) at 1uM” value is on record as 13.9%. In the case of `Clc1ccc(Oc2nc(N3CCOCC3)nc(N3CCOCC3)n2)c(C2CCCCC2)c1` it was 10.6%; in that of `COc1ccc(/C(C)=N/Nc2ccc(C(=O)O)cc2)cc1OC.O=S(=O)(O)O`, 11.7%. Take `COc1ccccc1NC(=O)c1ccc(S(=O)(=O)NCc2ccco2)cc1`: the “hERG current change (%, negative = inhibition) at 1uM” value was 13.8%. On to `CCOc1ccc2nc(N3CCC(C(=O)N4CCC5(CC4)OCCO5)CC3)sc2c1`, for which the “hERG current change (%, negative = inhibition) at 1uM” value stood at 6.77%. In the case of `COc1ccc(CCNC(=O)c2c(C)nc3ccccn23)cc1OC` it was -9.75%; in that of `O=C(O)C(=O)O.O=[N+]([O-])c1ccc(OCCCCN2CCc3ccccc3C2)cc1`, -81.1%; in that of `CCN1/C(=C/C=C/c2oc3ccc(-c4ccccc4)cc3[n+]2CC)Oc2ccc(-c3ccccc3)cc21.CCOS(=O)(=O)[O-]`, -2.56%. `CCN1CCCC1CNC(=O)c1cc2ccc(OC)cc2[nH]1` (stereo not shown): the “hERG current change (%, negative = inhibition) at 1uM” value was determined as 5.34%. Take `CN(C)/N=C/C=C1\CCC/C(=C/c2cccs2)C1=O`: the “hERG current change (%, negative = inhibition) at 1uM” value was 7.9%. With `O=C(/C=C/c1cccc([N+](=O)[O-])c1)N1CCN(C(=O)c2ccco2)CC1`, the “hERG current change (%, negative = inhibition) at 1uM” value was -53.4%. Take `N=c1c(C(=O)NCC2CCCO2)cc2c(=O)n3ccccc3nc2n1Cc1ccccc1` (stereo not shown): the “hERG current change (%, negative = inhibition) at 1uM” value is recorded as -72.3%. For `N=c1c2c(ncn1Cc1ccco1)Oc1c(ccc3ccccc13)C2c1ccccc1` (stereo not shown), the “hERG current change (%, negative = inhibition) at 1uM” value is on record as 1.59%. In the case of `Cc1ccc2nc(SCC(=O)N/N=C/c3ccco3)cc(C)c2c1` it was 9.47%. Regarding `Cc1ccc2nc3c(cc(C(=O)NCCc4ccccc4)c(=N)n3CCN3CCOCC3)c(=O)n2c1`, the “hERG current change (%, negative = inhibition) at 1uM” value is -82.9%. As for `O=C(NN1C(=O)c2ccccc2NC1c1ccco1)c1ccccc1` (stereo not shown), the “hERG current change (%, negative = inhibition) at 1uM” value is on record as 4.38%. On to `CCc1ccc(-n2nc3cc(C)c(N)cc3n2)cc1`, for which the “hERG current change (%, negative = inhibition) at 1uM” value was 13.3%. In the case of `CC1CCN(S(=O)C23CC4CC(CC(C4)C2)C3)CC1` (stereo not shown) it was 16.3%. As to `CC(=O)N=c1c(C#N)cc2c(=O)n3cccc(C)c3nc2n1CCCOC(C)C`, the “hERG current change (%, negative = inhibition) at 1uM” value was -13.3%.

Consider `c1cnc2ccc(C(c3nnnn3C3CCCCC3)N3CCN(C4CCCCC4)CC3)cc2c1` (stereo not shown), for which the “hERG current change (%, negative = inhibition) at 1uM” value is reported as -87%. As for `CCCCC(=O)N1CCCC(c2nc3c(nnn3Cc3cc(C)ccc3C)c(=O)[nH]2)C1` (stereo not shown), the “hERG current change (%, negative = inhibition) at 1uM” value worked out at 3.86%.

For `O=C(c1ccc2c(c1)OCO2)C1CCCN(Cc2ccccn2)C1` (stereo not shown), the “hERG current change (%, negative = inhibition) at 1uM” value is reported as -13%.

`Cc1c(C(=O)N2CCN(C(=O)c3ccccc3)CC2)oc2ccc(F)cc12`: the “hERG current change (%, negative = inhibition) at 1uM” value worked out at -5.86%. In the case of `CSc1ccc(NC(=O)NCCCN2CCN(c3ccccc3F)CC2)cc1` it was -12.8%; in that of `Cc1ccc(Nc2c3c(nc4ccccc24)CCC3)cc1.Cl`, -57.7%.

These data come from PMC4336329 (PLoS ONE, 2015).
